CYP2C19 inh – blockers of cytochrome P450 2C19 activity – biochemical, luminescence, ADME assay, primary screen; P33261; CYP2C19 Supersomes, luciferin-H EGE luminescence, 30 min; inhibition, % at 5 µM; 96,000 tested, 21% active; AID 778, 2007;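 active means CYP2C19 inhibition above a set limit at 5 µM in the primary screen, cut at about 50% in these data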;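 further: plate controls were negative control wells for no effect and 2.5 mM tranylcypromine positive control for full effect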
Target sequence (P33261 whole entry, looked up): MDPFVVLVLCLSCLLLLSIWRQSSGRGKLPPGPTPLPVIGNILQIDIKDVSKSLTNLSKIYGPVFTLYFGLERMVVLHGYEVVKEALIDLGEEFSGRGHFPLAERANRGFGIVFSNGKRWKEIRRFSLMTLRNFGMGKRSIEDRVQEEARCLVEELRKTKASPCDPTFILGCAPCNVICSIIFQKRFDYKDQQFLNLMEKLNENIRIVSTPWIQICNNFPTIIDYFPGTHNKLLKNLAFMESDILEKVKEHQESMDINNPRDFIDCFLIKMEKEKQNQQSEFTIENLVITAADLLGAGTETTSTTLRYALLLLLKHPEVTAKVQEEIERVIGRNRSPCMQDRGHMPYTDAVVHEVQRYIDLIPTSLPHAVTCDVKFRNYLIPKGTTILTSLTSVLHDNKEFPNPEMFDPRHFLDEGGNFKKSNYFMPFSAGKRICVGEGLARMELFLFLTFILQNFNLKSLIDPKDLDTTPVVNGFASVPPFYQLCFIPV
CYP2C9 act – human CYP2C9 activators, primary screen, biochemical, luminescence; recombinant CYP2C9, luciferin-H conversion; hits give high values; factor 1 = untreated enzyme, 0 = blocked; activation factor at 5 µM; 96,000 tested, 1.4% active; AID 1024, 2008;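 active means activation factor of 2 or more for CYP2C9 at a 5 µM dose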;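 further: 0 = sulfaphenazole-blocked wells and 1 = vehicle-only wells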
CYP2C19 act – human CYP2C19 activators, primary screen, biochemical, luminescence; Cytochrome P450 2C19 (Homo sapiens), P33261; recombinant CYP2C19, luciferin-H EGE luminescence; hits give high values; 0 = fully inhibited enzyme, 1 = untreated enzyme; 96,000 tested, under 10 active; activation factor at 5 µM;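 active means activation factor of at least 2 at 5 µM in the primary screen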;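 further: 0 = wells with 2.5 mM tranylcypromine and 1 = vehicle-only wells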
PostGolgi yeast – phenotypic screen on post-Golgi transport, primary screen; post-Golgi transport phenotypic cell assay; inhibition, % at 10 µM; 98,000 tested, 0.9% active; AID 739, 2007;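 further: yeast cells grown in 1536-well plates; yeast grown about 18 h at 30C before absorbance read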
CYP2C9 inh – blockers of cytochrome P450 2C9 activity – biochemical, luminescence, ADME assay, primary screen; CYP2C9 Supersomes, luciferin-H conversion; AID 777, 2007; inhibition, % at 5 µM; P11712; 96,000 tested, 20% active;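 active means blocking of liver enzyme CYP2C9 beyond about 50% at 5 µM, limit read from the data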
PostGolgi ctrl – growth inhibition of yeast control strain, primary screen, counter-screen for post-Golgi transport modulator project; efflux-deficient yeast background strain, growth absorbance A615, 16 h; inhibition, % at 10 µM; 98,000 tested, 5% active
* marks the source's active call; other numbers are inactive results; / = no result given. A selection: hits, their analogues and other compounds. The true share with any hit is near 32%. Unless noted, no stated cut-off is given here; in the data, active means inhibition above about 30%; inactive means the rest.

SMILES	CYP2C19 inh	CYP2C9 act	CYP2C19 act	PostGolgi yeast	CYP2C9 inh	PostGolgi ctrl
COC(=O)CSc1ccc(-c2nc3ccc(C)cc3[nH]2)cn1	13	0.8	0.9	-1	18	-7
Cc1ccccc1C1C(C#N)=C2N=C(N)c3c(sc4c3CCCCC4)N2C2=C1C(=O)CC(C)(C)C2 (stereo not drawn)	8	0.5	0.9	11	47	3
CN1CCc2nc(NC(=O)c3cccc(S(=O)(=O)N4CCc5ccccc54)c3)sc2C1	-2	0.7	1	6	27	-5
CCOC(=O)C1CCCN(C(=O)CC(C)c2ccccc2)C1 (stereo not drawn)	79*	0.2	0.2	-3	84*	0
O=C1CC(CCC(=O)NC2CC2)c2ccccc2N1 (stereo not drawn)	1	1.1	1	20	-6	9
COc1ccc(S(=O)(=O)NCc2ccccn2)c(Cl)c1Cl	88*	2*	0.1	-3	-103	21
Cc1c(Cl)c([N+](=O)[O-])nn1Cc1ccc(C(=O)N/N=C\c2cccc(Br)c2)o1	68*	0.4	0.3	67*	64*	18
CCOC(=O)c1cc(CC)sc1NC(=O)Cc1ccccc1	21	0.8	0.8	3	16	17
CCOC(=O)N1CCC(N2Cc3cccc(C(=O)Nc4cc(F)ccc4F)c3C2=O)CC1	21	0.2	0.8	7	78*	4
O=C(NCC(=O)N(Cc1ccccc1)C(C(=O)NCC1CCCO1)c1ccccc1)c1cccs1 (stereo not drawn)	6	0.8	0.9	-7	16	6
O=C(CCC1COc2ccccc2O1)Nc1ncccc1O (stereo not drawn)	64*	0.9	0.4	-5	14	10
COc1cc(-c2nc3cnccc3n2C)cc(OC)c1OC	-6	1	1.1	-2	2	-7
CCOC(=O)CC(=O)CSc1nc2c(C)c(C)ccc2cc1C	61*	0.5	0.4	0	54*	20
Cc1nnsc1NC(=O)OCc1ccc(C(C)(C)C)cc1	32	0.9	0.7	0	12	15
CC1CCC(C(C)C)C2=C1C(C#N)(C#N)C(C#N)(C#N)C(c1ccccc1)N2 (stereo not drawn)	48	0.3	0.5	-4	70*	9
Cc1ccc(S(=O)(=O)N2CCN(CC(=O)NC3CCCc4ccccc43)CC2)cc1C (stereo not drawn)	70*	1.1	0.3	2	-12	19
COC(=O)c1cccc(NC(=O)CN2CCN(Cc3ccccc3)CC2)c1	51*	0.4	0.5	4	64*	6
O=c1c2ccccc2nc(SCc2cn3ccsc3n2)n1-c1ccc(F)cc1	84*	0	0.2	-2	97*	52*
CC12CC3(C)CC(C)(C1)CC(C(=O)Nc1nn[nH]n1)(C2)C3	54*	0.9	0.5	-8	15	1
Cn1nnnc1SCC(=O)N1CCN(c2cccc(Cl)c2)CC1	72*	1.1	0.3	6	-11	15
COc1ccc(CCNS(=O)(=O)c2cccs2)cc1	99*	0.1	0	3	90*	4
Cc1ccc(-n2nc(C)c3c2OC(N)=C(C#N)C3c2ccoc2)cc1 (stereo not drawn)	26	0.4	0.7	-3	64*	-6
Cc1cc(/C=C2\SC(=Nc3ccccc3)NC2=O)c(C)n1-c1ccc(S(N)(=O)=O)cc1	19	0.4	0.8	-2	60*	8
O=C(CN1CCN(c2ccccn2)CC1)N1c2ccccc2CCc2ccccc21	/	/	/	-4	/	21
Cn1c(=O)c2c(n(C)c1=O)=NC1(CCCCC1)N=2	12	0.9	0.9	-8	13	-6
O=c1c2nnn(Cc3ccccc3)c2ncn1-c1ccccc1	-1	1.4	1	-3	-38	34*
CC1(C)CC(=O)C(C=NCCN2CCN(CCCCS(=O)(=O)O)CC2)=C(O)C1	-17	1.2	1.2	6	-17	33*
Fc1ccc(-c2cc3nc4c(c(N5CCOCC5)n3n2)CCCC4)cc1	10	0.8	0.9	19	21	57*
Clc1ccc(Cc2noc(Cc3ccccc3)n2)cc1Cl	15	1.1	0.9	-3	-12	5
CC(C)CC(=O)Nc1ccccc1N1CCOCC1	14	1	0.9	-11	4	2

Screening results deposited in PubChem BioAssay by several laboratories.
